Experiment [1] concerns the target Estrogen receptor beta (Homo sapiens) (UniProt Q92731). Briefly: OT_ER_ERbERb_1440: Odyssey Thera (OT) 24-hour HEK293T Protein-Complementation Assay for Estrogen Receptor-beta/-beta Homodimer (AID 2283380).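 Also: fluorescence gain from ER beta LBD homodimer complementation read by laser scanning cytometry; scored as signal increase over DMSO baseline for both agonists and antagonists.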 An outline of the steps:
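HEK293T cells stably expressing human ER-beta LBD (aa 310-547) PCA homodimer pair, dosed 24 h; formaldehyde-fixed, Draq5-stained. Readout: increase in nuclear (agonist) or nuclear plus cytoplasmic (antagonist) fluorescence intensity versus DMSO, gain-of-signal fitting.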

For experiment [2], the target named is Estrogen receptor (Homo sapiens) (UniProt P03372). Briefly: OT_ERa_GFPERaERE_0480: Odyssey Thera (OT) 8-hour HeLa Transcription Induction Assay for Estrogen Receptor (AID 2283381; active = hit-call score of the fitted dose curve at least 0.9, where 1 is the maximum; inactive = score below 0.9). In a few lines:
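Human cervical HeLa cells were treated for 8 hours, after which ERE-driven GFP induction was measured by fluorescence microscopy; increases over DMSO baseline defined activity.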

The target in experiment [3] is Retinoic acid receptor RXR-alpha (Homo sapiens) (UniProt P19793). Briefly: OT_NURR1_NURR1RXRa_0480: Odyssey Thera (OT) 8-hour HEK293T Protein Complementation Assay for Nurr1/retinoid X receptor (RXR) (AID 2283385). An outline of the steps:
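Interaction of bait and prey reconstitutes a functional reporter, whose fluorescence was measured in HEK293T cells dosed with compound for 8 hours. Signal gain relative to DMSO defined the single endpoint.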

For experiment [4] the target is unchanged. In words: OT_NURR1_NURR1RXRa_1440: Odyssey Thera (OT) 24-hour HEK293T Protein Complementation Assay for Nurr1/retinoid X receptor (RXR) (AID 2283386). An outline of the steps:
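Steps: fragment-tagged Nurr1 and RXRα expressed in HEK293T; compounds added; after 24 h, complemented reporter quantified by fluorescence intensity; signal increase over DMSO fitted as the single endpoint.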

For experiment [5], the target named is Peroxisome proliferator-activated receptor gamma (Homo sapiens) (UniProt P37231). Briefly: OT_PPARg_PPARgSRC1_0480: Odyssey Thera (OT) 8-hour Protein-Complementation Assay for Peroxisome Proliferator-activated Receptor Gamma / SRC-1 Co-activator (AID 2283387). In a few lines: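 Split-YFP (IFP1/IFP2) PPARg/SRC-1 reporter, HEK293T, 37 °C, 5% CO2; 8 h compound; formaldehyde fix + Draq5; high-content imaging, N/C ratio, ≥350 cells/image, positive direction vs DMSO.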

For experiment [6] the target is unchanged. In words: OT_PPARg_PPARgSRC1_1440: Odyssey Thera (OT) 24-hour Protein-Complementation Assay for Peroxisome Proliferator-activated Receptor Gamma/ SRC-1 Co-activator (AID 2283388). In a few lines:
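HEK293T cells transiently transfected with PPARg and SRC-1 fused via (Gly4Ser)2 linker to split Venus YFP fragments (IFP1/IFP2) were dosed 24 h; fixed, Draq5-stained, imaged at 488/635 nm; nuclear/cytoplasmic fluorescence ratio scored versus DMSO baseline, gain-of-signal.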

Experiment [7] has as its target Bile acid receptor (Homo sapiens) (UniProt Q96RI1). Briefly: OT_FXR_FXRSRC1_0480: Odyssey Thera (OT) 8-hour HEK293T Protein-Complementation Assay for Farnesoid X receptor/SRC-1 Co-activator (AID 2283383). In a few lines:
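PCA, HEK293T, 8 h compound exposure; FXR–SRC-1 binding reconstitutes split reporter; fluorescence intensity; positive-direction fit vs DMSO.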

The target in experiment [8] is Agonist Androgen Response Element (ARE), AR (gene 367) (UniProt P10275). In words: OT_AR_ARELUC_AG_1440: Odyssey Thera (OT) 24-hour CHO-K1 Luciferase Assay for Agonist Androgen Response Element (ARE) (AID 2283379). An outline of the steps: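 Luminescence increase above DMSO, read after a 24 h compound treatment of CHO-K1 cells expressing an androgen response element luciferase reporter, gives the single primary endpoint; concentration-response fitting used the positive direction.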

The target in experiment [9] is Estrogen receptor (Homo sapiens) (UniProt P03372). In words: OT_ERa_GFPERaERE_0120: Odyssey Thera (OT) 2-hour HeLa Transcription Induction Assay for Estrogen Receptor (AID 2283382). An outline of the steps:
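Cells (human cervical HeLa) receive compound, incubate 2 hours, then are imaged for fluorescent reporter induction. Images are quantified by high content analysis, and activity is fitted as gain of signal against DMSO.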

The target in experiment [10] is Bile acid receptor (Homo sapiens) (UniProt Q96RI1). Briefly: OT_FXR_FXRSRC1_1440: Odyssey Thera (OT) 24-hour HEK293T Protein-Complementation Assay for Farnesoid X receptor/SRC-1 Co-activator (AID 2283384). An outline of the steps:
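Measures ligand-driven FXR–SRC-1 co-activator recruitment in HEK293T via fragment complementation, fluorescence intensity at 24 h. DMSO served as negative control and baseline for gain-of-signal fitting.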

Experiment [11] can be described thus: CEETOX_H295R_11DCORT: CeeTox H295R High-throughput Steroidogenesis Assay for 11-Deoxycortisol (11DCORT) (AID 2283432; active = hit-call score of the fitted dose curve at least 0.9, where 1 is the maximum; inactive = score below 0.9). To be noted: actives raise or lower the signal. In a few lines: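 Steroidogenesis in human H295R cells: 48 h chemical exposure after forskolin priming, 11-deoxycortisol measured by LC-MS/MS.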
Experiment [12] can be described thus: CEETOX_H295R_OHPREG: CeeTox H295R High-throughput Steroidogenesis Assay for OH-Pregnenolone (OHPREG) (AID 2283434; active = hit-call score of the fitted dose curve at least 0.9, where 1 is the maximum; inactive = score below 0.9). The settings on record: actives raise or lower the signal. In a few lines: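 Readout: HPLC-MS/MS of 17alpha-hydroxypregnenolone in medium after 48 h chemical exposure of H295R cells pretreated with forskolin. Values fitted bidirectionally relative to DMSO; chemicals reducing viability to 20–70% were retested after 10-fold dilution.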

The nature of experiment [13]: CEETOX_H295R_OHPROG: CeeTox H295R High-throughput Steroidogenesis Assay for OH-Progesterone (OHPROG) (AID 2283435; active = hit-call score of the fitted dose curve at least 0.9, where 1 is the maximum; inactive = score below 0.9;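 as to AC50: human adrenal H295R cells primed 48 h with 10 µM forskolin; 17alpha-hydroxyprogesterone secreted into medium measured by HPLC-MS/MS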). The settings on record: actives raise or lower the signal. An outline of the steps:
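Steps: seed H295R cells and adhere overnight; stimulate with 10 uM forskolin for 48 h; replace with chemical-containing medium (0.1% DMSO) for 48 h; extract medium with MTBE; quantify 17alpha-hydroxyprogesterone by reverse-phase C18 HPLC-MS/MS against a 7-point curve.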

Experiment [14] in a line: CEETOX_H295R_ANDR: CeeTox H295R High-throughput Steroidogenesis Assay for Androstenedione (ANDR) (AID 2283436; active = hit-call score of the fitted dose curve at least 0.9, where 1 is the maximum; inactive = score below 0.9;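 also: human H295R adrenal cells exposed for 48 h with androstenedione measured in medium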). To be noted: actives raise or lower the signal. In a few lines: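 Steroidogenesis in H295R adrenal cells after 48 h dosing; androstenedione quantified by LC-MS/MS, with DMSO as negative control and baseline for bidirectional curve fitting.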

Each structure is given as a SMILES string. Inconclusive results are not listed. Some structures have more than one record in an assay (separate samples or runs), and their calls can disagree. Calls of active or inactive are those of the source. The calls were made as follows, unless noted: active = hit-call score of the fitted dose curve at least 0.9, where 1 is the maximum; inconclusive = response in the unintended direction; inactive = score below 0.9.

One may read the AC50 as the concentration giving half of the maximal activity seen.

Sequence of Bile acid receptor (Homo sapiens) (Q96RI1 whole entry, looked up, the tested form may be a part): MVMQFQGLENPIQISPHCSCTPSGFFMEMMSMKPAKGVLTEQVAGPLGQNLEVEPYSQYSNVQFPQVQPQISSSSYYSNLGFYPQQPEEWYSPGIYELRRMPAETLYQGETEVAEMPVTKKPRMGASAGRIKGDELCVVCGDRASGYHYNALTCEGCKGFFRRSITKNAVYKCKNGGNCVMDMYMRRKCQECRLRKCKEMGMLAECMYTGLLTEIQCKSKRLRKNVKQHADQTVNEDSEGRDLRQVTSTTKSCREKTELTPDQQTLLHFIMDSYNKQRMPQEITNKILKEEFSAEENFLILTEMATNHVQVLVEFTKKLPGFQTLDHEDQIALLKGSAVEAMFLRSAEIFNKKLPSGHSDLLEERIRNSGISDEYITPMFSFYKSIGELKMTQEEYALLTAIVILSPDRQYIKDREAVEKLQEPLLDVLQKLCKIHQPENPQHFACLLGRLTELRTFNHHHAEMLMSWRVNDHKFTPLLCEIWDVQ
Sequence of Estrogen receptor (Homo sapiens) (P03372 whole entry, looked up): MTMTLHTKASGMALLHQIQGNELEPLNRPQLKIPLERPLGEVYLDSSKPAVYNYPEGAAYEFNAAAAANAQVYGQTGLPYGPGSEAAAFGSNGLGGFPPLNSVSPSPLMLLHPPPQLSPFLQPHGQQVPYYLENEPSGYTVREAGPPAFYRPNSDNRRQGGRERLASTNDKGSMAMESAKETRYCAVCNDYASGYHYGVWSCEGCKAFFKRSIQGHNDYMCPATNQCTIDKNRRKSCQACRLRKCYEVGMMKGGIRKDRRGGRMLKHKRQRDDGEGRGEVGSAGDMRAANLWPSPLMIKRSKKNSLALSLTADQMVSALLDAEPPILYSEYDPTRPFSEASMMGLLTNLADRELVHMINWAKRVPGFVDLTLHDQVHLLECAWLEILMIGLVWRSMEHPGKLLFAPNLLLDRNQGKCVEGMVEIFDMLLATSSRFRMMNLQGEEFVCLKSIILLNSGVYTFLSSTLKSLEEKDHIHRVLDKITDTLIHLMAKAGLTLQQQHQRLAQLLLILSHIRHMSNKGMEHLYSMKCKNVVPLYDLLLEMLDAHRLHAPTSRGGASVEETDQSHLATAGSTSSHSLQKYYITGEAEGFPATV
Sequence of Agonist Androgen Response Element (ARE), AR (gene 367) (P10275 whole entry, looked up): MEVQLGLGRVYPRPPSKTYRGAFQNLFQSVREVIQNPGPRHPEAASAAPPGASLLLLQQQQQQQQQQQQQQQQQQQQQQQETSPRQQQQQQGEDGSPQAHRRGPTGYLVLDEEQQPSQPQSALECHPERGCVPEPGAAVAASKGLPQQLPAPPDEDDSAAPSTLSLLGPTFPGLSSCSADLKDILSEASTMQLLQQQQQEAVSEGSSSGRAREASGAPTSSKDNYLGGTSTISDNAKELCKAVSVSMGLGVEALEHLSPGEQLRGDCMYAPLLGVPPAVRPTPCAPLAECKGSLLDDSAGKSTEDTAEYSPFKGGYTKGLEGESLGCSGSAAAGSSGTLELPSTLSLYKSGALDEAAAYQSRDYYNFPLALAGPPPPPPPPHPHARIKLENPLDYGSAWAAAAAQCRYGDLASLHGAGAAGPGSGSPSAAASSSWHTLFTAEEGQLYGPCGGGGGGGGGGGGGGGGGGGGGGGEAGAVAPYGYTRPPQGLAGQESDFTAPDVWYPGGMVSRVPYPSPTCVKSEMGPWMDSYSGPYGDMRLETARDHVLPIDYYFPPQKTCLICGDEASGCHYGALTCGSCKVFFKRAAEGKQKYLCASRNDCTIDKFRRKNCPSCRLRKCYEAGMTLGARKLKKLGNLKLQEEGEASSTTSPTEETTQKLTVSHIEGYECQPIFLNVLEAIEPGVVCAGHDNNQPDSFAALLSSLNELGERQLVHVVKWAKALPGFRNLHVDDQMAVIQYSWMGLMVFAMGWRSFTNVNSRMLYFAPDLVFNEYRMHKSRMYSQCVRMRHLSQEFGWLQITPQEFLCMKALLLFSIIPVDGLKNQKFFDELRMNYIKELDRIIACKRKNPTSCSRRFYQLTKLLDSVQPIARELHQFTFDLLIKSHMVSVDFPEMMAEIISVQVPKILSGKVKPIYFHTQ
Sequence of Retinoic acid receptor RXR-alpha (Homo sapiens) (P19793 whole entry, looked up): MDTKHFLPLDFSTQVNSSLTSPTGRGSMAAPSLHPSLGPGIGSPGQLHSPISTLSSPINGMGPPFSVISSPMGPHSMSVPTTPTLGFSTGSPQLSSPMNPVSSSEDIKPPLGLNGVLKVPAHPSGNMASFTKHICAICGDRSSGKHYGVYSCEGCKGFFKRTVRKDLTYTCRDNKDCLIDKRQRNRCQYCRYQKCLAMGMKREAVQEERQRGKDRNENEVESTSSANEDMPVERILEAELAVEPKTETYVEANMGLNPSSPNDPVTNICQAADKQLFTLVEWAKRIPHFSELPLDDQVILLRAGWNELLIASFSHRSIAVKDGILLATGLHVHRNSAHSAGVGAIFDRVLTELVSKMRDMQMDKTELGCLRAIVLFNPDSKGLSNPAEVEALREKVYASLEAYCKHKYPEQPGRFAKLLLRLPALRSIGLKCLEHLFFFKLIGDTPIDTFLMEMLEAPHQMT
Sequence of Peroxisome proliferator-activated receptor gamma (Homo sapiens) (P37231 whole entry, looked up): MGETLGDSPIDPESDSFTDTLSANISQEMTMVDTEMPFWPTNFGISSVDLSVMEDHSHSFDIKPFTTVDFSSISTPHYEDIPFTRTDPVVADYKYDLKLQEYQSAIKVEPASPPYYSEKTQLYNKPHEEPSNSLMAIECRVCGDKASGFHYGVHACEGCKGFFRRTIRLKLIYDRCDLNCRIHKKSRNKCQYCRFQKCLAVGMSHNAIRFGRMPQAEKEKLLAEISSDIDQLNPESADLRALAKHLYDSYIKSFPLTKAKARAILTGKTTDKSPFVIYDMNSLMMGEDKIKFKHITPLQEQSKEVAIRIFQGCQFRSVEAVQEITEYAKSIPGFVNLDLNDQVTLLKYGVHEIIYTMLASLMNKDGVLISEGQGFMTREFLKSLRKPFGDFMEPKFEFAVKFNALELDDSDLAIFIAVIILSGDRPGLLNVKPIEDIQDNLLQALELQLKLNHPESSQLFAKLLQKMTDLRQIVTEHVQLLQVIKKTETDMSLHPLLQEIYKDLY
Sequence of Estrogen receptor beta (Homo sapiens) (Q92731 whole entry, looked up, the tested form may be a part): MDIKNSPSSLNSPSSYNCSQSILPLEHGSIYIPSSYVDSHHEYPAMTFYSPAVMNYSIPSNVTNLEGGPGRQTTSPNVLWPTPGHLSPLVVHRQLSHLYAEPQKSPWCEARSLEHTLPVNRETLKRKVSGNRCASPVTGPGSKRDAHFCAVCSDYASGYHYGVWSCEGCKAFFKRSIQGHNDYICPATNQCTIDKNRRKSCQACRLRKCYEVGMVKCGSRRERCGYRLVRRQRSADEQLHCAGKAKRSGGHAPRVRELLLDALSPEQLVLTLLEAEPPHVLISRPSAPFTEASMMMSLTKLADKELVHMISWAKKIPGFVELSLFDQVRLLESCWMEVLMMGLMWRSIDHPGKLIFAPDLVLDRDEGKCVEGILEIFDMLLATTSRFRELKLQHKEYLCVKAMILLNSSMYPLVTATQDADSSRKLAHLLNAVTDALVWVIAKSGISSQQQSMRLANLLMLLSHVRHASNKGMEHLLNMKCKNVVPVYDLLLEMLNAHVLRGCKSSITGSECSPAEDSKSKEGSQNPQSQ

In the case of `Cn1cc[nH]c1=S`, the compound was called inactive in [1], in experiment [2], in experiment [3], in experiment [4], in experiment [5] and in experiment [6].

On to `CC(C)CC(C)O` (stereo not given), for which the result in [1], in experiment [2], in experiment [7], in experiment [3], in [4] and in [5] was inactive. The result in experiment [6] was inactive.

As for `CCc1cccc(CC)c1N`, the compound was called inactive in experiment [8], in experiment [1], in experiment [2], in experiment [9], in experiment [3] and in experiment [4].

For the compound `OCCNCCO`, the compound was classed as inactive in experiment [2], in experiment [3] and in experiment [4].

As to `NC(=O)NN=Cc1ccc([N+](=O)[O-])o1`, the compound was classed as inactive in [1], in [2], in experiment [9], in experiment [3], in experiment [4] and in experiment [5]. Moreover, the outcome in [6] was inactive.

For `CCCCOC(=O)c1ccccc1`, the result in [8], in [2], in experiment [3], in [4], in [5] and in [6] was inactive.

For `CCCCCOC(C)=O`, the compound was classed as inactive in experiment [2], in experiment [3], in experiment [4] and in [5].

As for `OC[C@H]1O[C@@](CO)(O[C@H]2O[C@H](CO)[C@@H](O)[C@H](O)[C@H]2O)[C@@H](O)[C@@H]1O`, the compound was classed as inactive in [1], in experiment [2], in experiment [9], in [10], in experiment [3] and in [4]. The outcome in experiment [5] and in experiment [6] was inactive.

In the case of `COc1cc2c(c(OC)c1OC)-c1ccc(OC)c(=O)cc1[C@@H](NC(C)=O)CC2`, the compound was classed as inactive in experiment [8], in experiment [1], in [2], in [3], in experiment [4] and in experiment [5]. In addition, the compound was classed as inactive in experiment [11], in experiment [12], in [13] and in experiment [14]. Besides, the AC50 is 0.0869 µM (active) in experiment [7], 0.03 µM (active) in experiment [10], 8.86 µM (active) in experiment [3] and 10.6 µM (active) in [4].

On to `O=C(O)c1cccc(C(=O)O)c1`, for which the compound was classed as inactive in experiment [2], in experiment [9], in experiment [7], in experiment [10] and in experiment [5].

`CCCCCCOC(=O)CC(CC(=O)OCCCCCC)(OC(=O)CCC)C(=O)OCCCCCC`: the compound was called inactive in experiment [1], in [2], in [9], in experiment [3] and in experiment [5].

For `CCCCN1C(=O)[C@@H]([C@H](O)C2CCCCC2)NC(=O)C12CCN(Cc1ccc(Oc3ccc(C(=O)O)cc3)cc1)CC2`, the compound was called inactive in [1], in experiment [2], in experiment [9], in [3], in experiment [4] and in experiment [5].

As for `CCCc1ccccc1`, the compound was called inactive in experiment [1], in [2], in experiment [9], in experiment [3], in experiment [4] and in [5]. In addition, the outcome in experiment [6] was inactive.

Regarding `NC(N)=O`, the call in [1], in [2], in experiment [3], in experiment [4] and in [5] was inactive.

Consider `CC(=O)c1ccccc1`, for which the compound was classed as inactive in [2], in experiment [9], in experiment [3], in experiment [4], in [5] and in experiment [6].

As to `NC(=O)N(O)[C@@H]1COc2cc(OCc3ccccc3)ccc21`, the compound was called inactive in experiment [1], in experiment [2], in experiment [9], in experiment [7], in [10] and in experiment [3]. The compound was classed as inactive in experiment [4] and in experiment [5].

Consider `O=C1CN(N=Cc2ccc([N+](=O)[O-])o2)C(=O)N1`, for which the outcome in [1], in experiment [2] and in experiment [5] was inactive.

With `NNC(=O)c1ccncc1`, the compound was called inactive in experiment [1], in experiment [2], in experiment [3], in [4], in experiment [5] and in experiment [6].

With `O=C(O)CO`, the call in experiment [1], in experiment [2], in experiment [9], in experiment [4] and in experiment [5] was inactive.

With `CCOc1ccc2[nH]cc(C(=O)NCc3ccccc3)c(=O)c2n1`, the compound was classed as inactive in experiment [1], in experiment [2], in experiment [7], in experiment [10], in experiment [4] and in experiment [5]. For the same compound, the call in [12] was inactive. Moreover, in experiment [13], the concentration at half-maximal activity (AC50) was 68.1 µM (active).

`c1ccc2ncccc2c1`: the outcome in experiment [2], in experiment [9], in experiment [3], in experiment [4] and in [5] was inactive.

The record behind these values is PubChem BioAssay (EPA / NIEHS).
